In PubChem BioAssay:
Calls of active or inactive are those of the source. Unless noted, how the calls were made is not given here.

Columns and labels:
[1] = compound effects on lung adenocarcinoma cell viability – A549, calcein-AM fluorescence, 48 h, basal, profiling panel (AID 1162); conditions: higher = more signal; further: test concentration not given here
[2] = compound effects on differentiated 3T3-L1 adipocyte viability – cell-based, 3T3-L1 adipocytes, calcein-AM fluorescence, 48 h, basal, profiling panel (AID 1163); conditions: 3T3-L1 adipocytes viability, higher = more signal; further: test concentration not given here
[3] = compound effects on hepatocellular carcinoma cell viability – HepG2, calcein-AM fluorescence, 48 h, basal, profiling panel (AID 1164); conditions: higher = more signal; further: test concentration not given here
[4] = compound effects on multiple myeloma cell viability – MM1S, calcein-AM fluorescence, 48 h, basal, profiling panel (AID 1165); conditions: higher = more signal; further: test concentration not given here
[5] = calcein-AM signal in unstimulated myeloma cells – cell-based, calcein-AM fluorescence, 48 h, PK04 Diversity Set, profiling panel (AID 1166); conditions: RPMI8226 myeloma viability, higher = more signal;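 further: cells grown under basal conditions without added stimulus; test concentration not given here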
[6] = JC-1 mitochondrial signal, unstimulated HepG2 cells – cell-based, JC-1 fluorescence, 24 h, 100 nL compound, profiling panel (AID 1167); conditions: HepG2 mitochondrial potential, higher = more signal; further: test concentration not given here
[7] = JC-1 mitochondrial signal, unstimulated adipocytes – cell-based, JC-1 fluorescence, 3T3-L1 adipocytes, 24 h, 100 nL compound, profiling panel (AID 1168); conditions: JC-1 mitochondrial fluorescence, higher = more signal, called active from +8 up or from −8 down; further: test concentration not given here
[8] = JC-1 mitochondrial signal, unstimulated myeloma cells – cell-based, JC-1 fluorescence, RPMI8226, 24 h, 100 nL compound, profiling panel (AID 1169); conditions: JC-1 mitochondrial potential fluorescence, higher = more signal; further: test concentration not given here
[9] = JC-1 mitochondrial signal, unstimulated MM1S myeloma – cell-based, JC-1 fluorescence, 24 h, 100 nL compound, profiling panel (AID 1170); conditions: MM1S mitochondrial potential, higher = more signal; further: test concentration not given here
[10] = resazurin metabolic signal in A549 cells – cell-based, resazurin fluorescence, 24 h, PK04 Diversity Set, profiling panel (AID 1171); conditions: A549 viability, higher = more signal, called active from +8 up or from −8 down; further: test concentration not given here
[11] = resazurin metabolic signal in HepG2 cells – cell-based, resazurin fluorescence, 24 h, PK04 Diversity Set, profiling panel (AID 1172); conditions: HepG2 viability, higher = more signal; further: test concentration not given here
[12] = budding yeast growth changes without added modifier – OD600, strain BY4716, 24 h, basal condition, primary screen (AID 1173); conditions: S. cerevisiae BY4716 growth, OD600, 24 h; higher = more signal, called active from +8 up or from −8 down
[13] = viability profiling in MM1S myeloma cells – cell-based, resazurin fluorescence, basal, 24 h, PK04 Diversity Set, profiling panel (AID 1174); conditions: higher = more signal, called active from +8 up or from −8 down; further: test concentration not given here
[14] = molecular target: Dihydroorotate dehydrogenase (quinone), mitochondrial (Plasmodium falciparum (isolate 3D7)) (UniProt Q08210); experiment: inhibition of P. falciparum DHODH – biochemical, C-terminal His tag, absorbance 600 nm, primary screen (AID 1175); conditions: PfDHODH enzyme, DCIP absorbance 600 nm; higher = more signal, called active from +8 up or from −8 down;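 further: recombinant parasite enzyme with a five histidine tag at its C terminus; test concentration not given here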
[15] = inhibition of PAO1 biofilm formation – strain PAO1, LB-PBS medium, absorbance 600 nm, primary screen (AID 1176); further: test concentration not given here; conditions: P. aeruginosa PAO1 growth/biofilm, A600, 12 h; higher = more signal
[16] = growth modulation of vineyard yeast isolate – strain RM11-1a, OD600, basal, 24 h, primary screen (AID 1177);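 further: cultures grown under basal conditions with no added stressor; test concentration not given here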; conditions: S. cerevisiae RM11-1a growth, OD600, 24 h; higher = more signal, called active from +8 up or from −8 down
[17] = growth of efflux-deficient E. coli DRC39 – strain DRC39, OD650, 24 h, E. coli filamentation inducers, primary screen (AID 1178);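 further: growth measured as culture turbidity by optical density at 650 nm; test concentration not given here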; conditions: E. coli DRC39 acrAB, higher = more signal, called active from +8 up or from −8 down
[18] = growth of efflux-deficient E. coli DRC39 – strain DRC39, OD650, 48 h, E. coli filamentation inducers, primary screen (AID 1179);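 further: screen aims at cell division blockers that make cells filament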; conditions: E. coli DRC39 delta-acrAB growth, higher = more signal, called active from +8 up or from −8 down
[19] = viability profiling in RPMI8226 myeloma cells – cell-based, resazurin fluorescence, basal, 24 h, PK04 Diversity Set, profiling panel (AID 1180); conditions: higher = more signal;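 further: RPMI8826 multiple myeloma cell line at 5000 cells per well; test concentration not given here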
[20] = molecular target: E3 ubiquitin-protein ligase XIAP (Homo sapiens) (UniProt P98170); experiment: small molecules binding XIAP protein – biophysical, small-molecule microarray, fluorescence 635 nm, primary screen (AID 1181); conditions: higher = more signal;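 further: score merges 667 nm emission and signal to noise over triplicate slides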
Chain of E3 ubiquitin-protein ligase XIAP (Homo sapiens) (P98170 whole entry, looked up): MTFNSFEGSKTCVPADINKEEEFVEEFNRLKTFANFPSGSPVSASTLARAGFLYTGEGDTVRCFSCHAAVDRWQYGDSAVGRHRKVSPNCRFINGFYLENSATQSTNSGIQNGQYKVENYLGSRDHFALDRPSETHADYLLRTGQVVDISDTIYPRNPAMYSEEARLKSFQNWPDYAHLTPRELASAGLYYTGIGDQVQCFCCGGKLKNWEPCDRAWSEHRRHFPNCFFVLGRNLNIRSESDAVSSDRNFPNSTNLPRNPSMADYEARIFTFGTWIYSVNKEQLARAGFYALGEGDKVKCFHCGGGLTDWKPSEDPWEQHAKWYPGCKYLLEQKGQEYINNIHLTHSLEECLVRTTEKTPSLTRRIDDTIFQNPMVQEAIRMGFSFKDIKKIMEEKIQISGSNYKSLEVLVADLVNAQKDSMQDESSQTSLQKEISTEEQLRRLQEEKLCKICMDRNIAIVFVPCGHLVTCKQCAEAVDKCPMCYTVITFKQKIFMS

Chain of Dihydroorotate dehydrogenase (quinone), mitochondrial (Plasmodium falciparum (isolate 3D7)) (Q08210 whole entry, looked up): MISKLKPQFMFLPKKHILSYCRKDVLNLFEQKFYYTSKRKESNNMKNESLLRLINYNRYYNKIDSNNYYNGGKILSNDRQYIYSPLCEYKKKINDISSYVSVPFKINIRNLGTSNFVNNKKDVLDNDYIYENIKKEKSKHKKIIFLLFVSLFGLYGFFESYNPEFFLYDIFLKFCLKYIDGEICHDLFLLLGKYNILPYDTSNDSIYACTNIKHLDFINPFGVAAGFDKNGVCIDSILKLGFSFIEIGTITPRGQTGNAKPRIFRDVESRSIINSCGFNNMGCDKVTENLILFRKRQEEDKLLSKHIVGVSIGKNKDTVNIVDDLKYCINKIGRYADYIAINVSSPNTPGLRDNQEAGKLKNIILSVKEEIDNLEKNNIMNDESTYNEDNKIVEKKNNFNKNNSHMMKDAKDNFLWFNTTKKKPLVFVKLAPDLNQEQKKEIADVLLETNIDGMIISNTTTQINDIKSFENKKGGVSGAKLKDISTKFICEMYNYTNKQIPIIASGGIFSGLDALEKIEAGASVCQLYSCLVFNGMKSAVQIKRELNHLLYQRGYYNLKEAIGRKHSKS

SMILES | z-score [1] | z-score [2] | z-score [3] | z-score [4] | z-score [5] | z-score [6] | z-score [7] | z-score [8] | z-score [9] | z-score [10] | z-score [11] | z-score [12] | z-score [13] | composite z-score [14] | z-score [15] | z-score [16] | z-score [17] | z-score [18] | z-score [19] | composite z-score [20]
CCOC(=O)[C@H](CC(C)C)NC(=O)CCC1CC(OC(=O)NCCc2ccc(F)cc2)CC2(CCCC(COC(=O)NCCOC)O2)O1 (stereo not given in full) | 0.0721 | -1.02 | -0.384 | 0.695 | 0.124 | -1.21 | -0.459 (inactive) | 0.64 | 0.441 | 0.305 (inactive) | 0.0369 | 1.02 (inactive) | 0.581 (inactive) | 0.753 (inactive) | 0.283 (inactive) | 0.963 (inactive) | 0.0415 (inactive) | -0.489 (inactive) | 0.464 | -0.18
CCc1cc2c(nc1CC)CCN(CCC(C)=NOC[C@@H](C)[C@H](OCc1ccccc1)C(C)C)C2 | 1.58 | 0.546 | 1.43 | -2 | -0.584 | 2 | 1 (inactive) | 0.278 | 0.486 | -0.445 (inactive) | -0.0541 | -0.258 (inactive) | 0.0348 (inactive) | -1.67 (inactive) | -0.537 (inactive) | -2.21 (inactive) | -0.231 (inactive) | -0.313 (inactive) | -0.261 | -0.11
CCN1C(=O)[C@H]2[C@H]3[C@H](O)[C@H](O)CC(=NOC[C@@H](O)[C@H]4O[C@@H]5OC(C)(C)O[C@@H]5[C@H]4O)[C@@H]3CC[C@H]2C1=O | 0.725 | -0.532 | 0.282 | 0.388 | 0.12 | 0.0654 | 0.141 (inactive) | 0.71 | -0.481 | -0.794 (inactive) | -1.27 | -0.569 (inactive) | -2.69 (inactive) | -0.898 (inactive) | -0.795 (inactive) | -0.0223 (inactive) | 0.74 (inactive) | 0.144 (inactive) | -0.767 | 0.0126
CC(CCN1CCc2nc(-c3ccccc3)c(-c3ccccc3)cc2C1)=NOC(C)CN1CCCc2nc(C)c(C)cc21 (stereo not given) | 1.23 | 0.301 | 0.69 | -2.9 | -0.616 | 6.43 | -1.28 (inactive) | -0.866 | -0.881 | 0.289 (inactive) | -0.0686 | -3.98 (inactive) | -0.877 (inactive) | 0.417 (inactive) | 0.371 (inactive) | -0.572 (inactive) | 0.798 (inactive) | -0.391 (inactive) | -0.469 | 0.326
CC1(C)O[C@H]2O[C@H]([C@H](O)CON=C3[C@H]4CCn5c(=O)n(-c6ccccc6)c(=O)n5[C@H]4[C@H](O)[C@@H]4O[C@H]34)[C@H](O)[C@H]2O1 | -0.359 | 0.104 | -0.0631 | 0.112 | 0.279 | -0.494 | -1.12 (inactive) | 0.438 | 0.223 | 0.065 (inactive) | -0.294 | -0.139 (inactive) | 0.159 (inactive) | -0.327 (inactive) | 0.593 (inactive) | -0.894 (inactive) | 0.483 (inactive) | -0.516 (inactive) | 0.343 | -0.0767
CC(C)CON=C1C[C@@H](O)[C@@H](O)[C@@H]2[C@@H]3C(=O)N(c4ccc(F)cc4F)C(=O)[C@@H]3CC[C@@H]12 | -0.793 | 0.44 | -0.464 | -0.102 | -0.587 | 1.31 | -0.4 (inactive) | -0.648 | -0.425 | 0.491 (inactive) | 0.372 | -1.98 (inactive) | 0.88 (inactive) | -2.1 (inactive) | -0.27 (inactive) | -1.22 (inactive) | 1.01 (inactive) | 0.15 (inactive) | -0.226 | -0.0296
C=CCOCC1CN2[C@@H](CC[C@@H](C)[C@@H]2c2ccc(Br)cc2)C(=O)O1 (stereo not given in full) | 0.124 | 0.312 | 0.289 | -0.268 | -0.0306 | 0.506 | -0.809 (inactive) | -0.207 | 0.672 | 0.743 (inactive) | 0.685 | -0.139 (inactive) | 0.824 (inactive) | -0.959 (inactive) | 0.013 (inactive) | 1.14 (inactive) | 0.622 (inactive) | -0.0542 (inactive) | 1.49 | -0.184
C[C@@H]1CC[C@H]2C(=O)O[C@@H](COc3ccc(C(C)(C)C)cc3)CN2[C@H]1c1ccc(Br)cc1 | 0.255 | -0.076 | 0.0944 | -1.26 | -0.794 | -1.31 | -1.16 (inactive) | -0.16 | 0.455 | 1.71 (inactive) | 0.7 | -0.481 (inactive) | 0.385 (inactive) | 0.444 (inactive) | 0.11 (inactive) | -0.0191 (inactive) | -0.578 (inactive) | -0.423 (inactive) | 0.749 | -0.327
CCN1C(=O)[C@H]2[C@H]3[C@H](O)[C@H](O)CC(=NO[C@@H]4O[C@H](COC(C)=O)[C@@H](OC(C)=O)[C@H](OC(C)=O)[C@H]4OC(C)=O)[C@@H]3CC[C@H]2C1=O | 0.13 | -0.81 | -0.145 | -1.29 | -1.05 | -0.611 | -1.51 (inactive) | 0.69 | -0.654 | -0.959 (inactive) | -1.15 | 0.902 (inactive) | -0.974 (inactive) | -0.0673 (inactive) | -0.136 (inactive) | 0.164 (inactive) | 1.22 (inactive) | 1.44 (inactive) | -1.03 | 1.92
